Results from PubChem BioAssay (NCATS).
Records with an inconclusive call do not appear. Active and inactive are the calls of the source. Unless noted, calls follow the shape of the dose curve; as a rule, active = well fitted curve in the direction sought with a large enough effect; inconclusive = small, poorly fitted or top-dose-only effect, or another doubt; inactive = no such curve, though single readings can be large; an effect the other way counts as inactive or inconclusive.

Columns and labels:
[1] = qHTS for compounds that reverse cellular toxicity of Amyloid beta (A-beta) peptide in yeast: LOPAC Validation Assay (AID 720559)
Outline: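 Here, A-beta-toxic yeast grow with test compounds at 30 C for 48 hr before optical density at 600 nm is recorded; data are normalized against DMSO and the FeCl3-clioquinol control.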

[2] = qHTS for Activators of Parkin Expression: LOPAC Validation Assay (NLuc Reporter) (AID 720572)
Outline: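 Compound effects on Parkin promoter activity were measured as NanoLuc luminescence after 24 h at 37 C. The neuronal reporter line also carried FLuc, which was read first. LOPAC compounds were tested at 7 concentrations, with normalization to DMSO (0%) and positive control (100%).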

[3] = qHTS for Activators of Parkin Expression: LOPAC Validation Assay (FLuc Reporter) (AID 720573)
Outline: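 Readout is FLuc luminescence from neuronal reporter cells (Parkin promoter, FLuc plus NLuc) after 24 h compound exposure in dose response. Values normalized to neutral DMSO and positive-control compounds.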

[4] = target: T1, Hexokinase-4 (Homo sapiens) + Glucokinase regulatory protein (Homo sapiens) (UniProt P35557+Q14397); test: qHTS assay for inhibitors of recombinant human GCK-GKRP interaction: ADP-Glo assay (AID 743206)
T1 sequence (P35557 whole entry, looked up): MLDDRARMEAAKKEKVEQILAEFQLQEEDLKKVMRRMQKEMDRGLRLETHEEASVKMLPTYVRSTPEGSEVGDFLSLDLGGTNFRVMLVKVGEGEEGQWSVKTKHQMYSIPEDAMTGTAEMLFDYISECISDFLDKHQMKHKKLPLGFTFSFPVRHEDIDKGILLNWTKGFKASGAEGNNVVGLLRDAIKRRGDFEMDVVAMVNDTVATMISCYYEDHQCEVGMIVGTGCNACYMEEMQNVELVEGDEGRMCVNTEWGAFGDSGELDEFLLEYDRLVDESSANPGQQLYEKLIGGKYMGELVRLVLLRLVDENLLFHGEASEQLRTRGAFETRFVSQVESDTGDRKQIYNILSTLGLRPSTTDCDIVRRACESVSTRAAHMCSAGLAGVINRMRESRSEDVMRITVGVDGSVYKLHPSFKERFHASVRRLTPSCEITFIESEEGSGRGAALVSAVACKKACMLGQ
T1 sequence (Q14397 whole entry, looked up): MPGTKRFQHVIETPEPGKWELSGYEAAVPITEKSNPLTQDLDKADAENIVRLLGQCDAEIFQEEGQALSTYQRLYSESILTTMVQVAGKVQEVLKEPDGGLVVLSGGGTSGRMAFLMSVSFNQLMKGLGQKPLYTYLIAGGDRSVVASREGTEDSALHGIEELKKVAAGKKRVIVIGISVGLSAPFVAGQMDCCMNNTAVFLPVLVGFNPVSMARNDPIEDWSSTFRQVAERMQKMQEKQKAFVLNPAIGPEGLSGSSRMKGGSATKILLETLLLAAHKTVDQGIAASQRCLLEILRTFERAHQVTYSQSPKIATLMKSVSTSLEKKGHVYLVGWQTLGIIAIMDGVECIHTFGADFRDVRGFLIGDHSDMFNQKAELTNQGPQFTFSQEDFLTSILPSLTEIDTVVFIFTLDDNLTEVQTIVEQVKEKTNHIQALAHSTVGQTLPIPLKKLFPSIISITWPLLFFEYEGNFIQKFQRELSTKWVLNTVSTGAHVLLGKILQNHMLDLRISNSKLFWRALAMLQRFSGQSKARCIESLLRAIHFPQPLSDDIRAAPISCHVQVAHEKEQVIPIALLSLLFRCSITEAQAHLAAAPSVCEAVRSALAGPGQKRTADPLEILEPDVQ
Outline: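 Pin-transferred compounds meet a 15 nM GST-GCK/15 nM FLAG-GKRP/2 uM S6P mix (dispense concentrations). ATP is then added to 0.4 mM final with 5 mM glucose, and the reaction runs 60 min at room temperature. ADP is quantified luminescently.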

[5] = target: T1, Hexokinase-4 (Homo sapiens) + Glucokinase regulatory protein (Homo sapiens); test: qHTS assay for inhibitors of recombinant human GCK-GKRP interaction: HTRF assay (AID 743207)
Outline: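 Titration screening format: recombinant GST-GCK and FLAG-GKRP at 5 nM, S6P at 2 uM, labelled anti-tag antibodies, 60 min at RT, dual-wavelength HTRF readout.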

[6] = Natriuretic polypeptide receptor (hNpr1) antagonism - Pilot counterscreen GloSensor control cell line (AID 1347045; calls by dose curve)
Outline: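 HEK293 cGMP-sensor cells; 2% GloSensor reagent 2 h RT; LOPAC compounds in 1:5 titrations 30-50 min; 50 uM SNP 20 min; luminescence pre-read and post-read.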

[7] = target: Atrial natriuretic peptide receptor 1 (Homo sapiens) (UniProt P16066); test: Natriuretic polypeptide receptor (hNpr1) antagonism - Pilot screen (AID 1347049; calls by dose curve;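 also: HEK293 cells with hNpr1 and GloSensor cGMP luciferase stimulated by 0.1 nM hNppA; agonist-evoked cGMP luminescence read 20 min after hNppA addition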)
Outline: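 Receptor antagonism read as cGMP-dependent luminescence in hNpr1/pGS-40F HEK293 cells: pre-read after 30 min compound exposure, post-read 20 min after hNppA agonist at 0.1 nM final, all at room temperature, protected from light; A-71915 titration as control.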

[8] = target: Atrial natriuretic peptide receptor 2 (Homo sapiens) (UniProt P20594); test: Natriuretic polypeptide receptor (hNpr2) antagonism - Pilot subtype selectivity assay (AID 1347050; calls by dose curve)
Atrial natriuretic peptide receptor 2 (Homo sapiens), sequence (P20594 whole entry, looked up): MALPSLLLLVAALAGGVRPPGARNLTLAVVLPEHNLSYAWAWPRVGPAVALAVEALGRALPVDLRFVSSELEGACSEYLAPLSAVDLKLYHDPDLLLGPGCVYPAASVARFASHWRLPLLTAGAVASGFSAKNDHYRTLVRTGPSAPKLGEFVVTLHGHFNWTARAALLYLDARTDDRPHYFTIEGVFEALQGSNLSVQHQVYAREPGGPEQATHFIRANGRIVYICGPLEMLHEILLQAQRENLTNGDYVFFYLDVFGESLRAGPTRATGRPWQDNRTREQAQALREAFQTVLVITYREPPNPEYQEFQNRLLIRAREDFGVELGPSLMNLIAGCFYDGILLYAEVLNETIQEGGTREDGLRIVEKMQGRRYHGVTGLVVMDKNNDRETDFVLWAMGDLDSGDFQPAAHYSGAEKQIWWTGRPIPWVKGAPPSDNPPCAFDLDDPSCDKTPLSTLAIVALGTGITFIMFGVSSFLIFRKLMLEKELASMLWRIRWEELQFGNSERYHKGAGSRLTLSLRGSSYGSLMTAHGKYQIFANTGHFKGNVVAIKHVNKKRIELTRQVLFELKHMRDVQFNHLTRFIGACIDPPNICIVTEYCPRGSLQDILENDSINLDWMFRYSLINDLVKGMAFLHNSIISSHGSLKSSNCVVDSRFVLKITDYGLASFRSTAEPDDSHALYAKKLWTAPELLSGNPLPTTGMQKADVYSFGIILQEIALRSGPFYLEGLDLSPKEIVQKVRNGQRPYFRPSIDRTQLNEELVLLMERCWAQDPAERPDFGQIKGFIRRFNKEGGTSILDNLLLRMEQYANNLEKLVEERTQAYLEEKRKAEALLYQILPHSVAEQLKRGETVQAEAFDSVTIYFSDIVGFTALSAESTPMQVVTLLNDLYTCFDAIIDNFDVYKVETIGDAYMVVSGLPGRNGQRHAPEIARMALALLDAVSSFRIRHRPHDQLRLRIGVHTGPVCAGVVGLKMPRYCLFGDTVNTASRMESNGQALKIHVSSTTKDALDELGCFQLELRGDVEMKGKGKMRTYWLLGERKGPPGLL
Outline: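 Antagonist mode: compounds (LOPAC1280, seven 1:5 dilutions) added 30 min before 1 nM hNppC stimulation of hNpr2-HEK293 cGMP-sensor cells; luminescence read before and 20 min after agonist at ambient temperature.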

[9] = NS1 protein of Zika virus - qHTS assay to identify small molecule inhibitors in human HEK 293 cells (AID 1347053); also: nearly all actives have a fitted effect of over 55% in size
Outline: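 Read-out is a two-antibody TR-FRET for ZIKV NS1, normalized between uninfected cells and infected cells. Compound added 1 h before MR766 infection at MOI 0.5; human HEK 293 cells incubated 24 h, 37 C.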

[10] = target: T2, Tyrosine-protein phosphatase non-receptor type substrate 1 (Homo sapiens) + Leukocyte surface antigen CD47 (Homo sapiens) (UniProt P78324+Q08722); test: CD47-SIRPalpha protein protein interaction - LANCE assay qHTS validation (AID 1347057; active = well fitted curve in the direction sought with a large enough effect in the signal ratio, with a control signal flat, not every such curve was filed as active; the % refers to the signal ratio)
T2 sequence (P78324 whole entry, looked up, the tested form may be a part): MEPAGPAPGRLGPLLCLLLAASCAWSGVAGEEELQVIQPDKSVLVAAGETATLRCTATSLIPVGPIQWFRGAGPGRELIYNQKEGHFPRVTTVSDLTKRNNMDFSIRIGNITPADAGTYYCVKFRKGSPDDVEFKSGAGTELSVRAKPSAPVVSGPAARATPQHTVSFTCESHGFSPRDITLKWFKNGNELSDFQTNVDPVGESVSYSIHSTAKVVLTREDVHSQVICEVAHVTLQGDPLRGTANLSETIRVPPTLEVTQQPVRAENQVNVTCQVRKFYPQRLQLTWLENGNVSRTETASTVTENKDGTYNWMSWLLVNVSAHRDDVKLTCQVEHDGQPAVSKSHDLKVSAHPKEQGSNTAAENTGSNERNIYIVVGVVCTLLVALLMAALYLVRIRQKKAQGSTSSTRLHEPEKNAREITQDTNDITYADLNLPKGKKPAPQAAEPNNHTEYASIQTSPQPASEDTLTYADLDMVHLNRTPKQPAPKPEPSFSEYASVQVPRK
T2 sequence (Q08722 whole entry, looked up, the tested form may be a part): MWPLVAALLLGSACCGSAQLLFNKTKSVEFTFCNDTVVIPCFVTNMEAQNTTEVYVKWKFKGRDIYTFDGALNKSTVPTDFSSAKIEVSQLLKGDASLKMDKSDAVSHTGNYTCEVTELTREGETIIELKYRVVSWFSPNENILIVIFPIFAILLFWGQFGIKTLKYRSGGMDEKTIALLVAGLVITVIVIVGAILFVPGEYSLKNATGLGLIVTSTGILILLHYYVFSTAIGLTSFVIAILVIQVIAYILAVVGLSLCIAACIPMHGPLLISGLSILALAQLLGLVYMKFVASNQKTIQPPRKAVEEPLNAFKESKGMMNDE
Outline: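 Inhibition of soluble CD47/SIRPalpha ectodomain association by titrated compounds, measured as 665/615 nm time-resolved FRET ratio after sequential 30 min room-temperature incubations.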

[11] = target: T2, Tyrosine-protein phosphatase non-receptor type substrate 1 (Homo sapiens) + Leukocyte surface antigen CD47 (Homo sapiens); test: CD47-SIRPalpha protein protein interaction - HTRF assay qHTS validation (AID 1347058; active = well fitted curve in the direction sought with a large enough effect in the signal ratio, not every such curve was filed as active; the % refers to the signal ratio)
Outline: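 Soluble extracellular domains (6His-CD47, Avi-tag-biotinylated SIRPalpha) in PBS pH 7.4 with 0.05% IGEPAL CA-630. Compounds were preincubated 30 min at RT with CD47 and anti-His-Eu, then SIRPalpha and SAV-XL665 were added. TR-FRET 665/615 ratio.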

[12] = target: T2, Tyrosine-protein phosphatase non-receptor type substrate 1 (Homo sapiens) + Leukocyte surface antigen CD47 (Homo sapiens); test: CD47-SIRPalpha protein protein interaction - Alpha assay qHTS validation (AID 1347059);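 also: bead proximity luminescence from CD47 binding SIRPalpha after compound preincubation with SIRPalpha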
Outline: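 AlphaScreen signal between CD47-His (12.5 nM) and biotin-SIRPalpha (25 nM) soluble extracellular domains, bead-captured via Ni-NTA and streptavidin. Compounds, in 7-point titrations, met SIRPalpha 30 min before CD47; PBS pH 7.4 with 0.05% IGEPAL.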

[13] = target: Parathyroid hormone/parathyroid hormone-related peptide receptor (Homo sapiens) (UniProt Q03431); test: qHTS for PTHR1 Agonists: Optimization Screen against the NCGC LOPAC library (AID 1347079);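 also: GloSensor cAMP luminescence in HEK-293 GP2 cells expressing human PTHR1 with IBMX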
Outline: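 Signal increase flags agonism. GP2 cells, derived from HEK-293, express human PTHR1 and a GloSensor cAMP construct.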

[14] = test system: Zika virus NS2B-NS3 protease (unlinked); test: Optimization of GU AMC qHTS for Zika virus inhibitors: Unlinked NS2B-NS3 protease assay (AID 1347151); also: nearly all actives have a fitted effect of over 80% in size
Outline: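 In this qHTS, compounds acted on 25 nM unlinked Zika NS2B–NS3 in pH 8.0 Tris/Tween buffer. Cleavage of an AMC peptide ran 15 min at room temperature, to about 20% conversion.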

[15] = test system: Zika virus NS2B-NS3 protease; test: Primary screen GU AMC qHTS for Zika virus inhibitors (AID 1347154); also: nearly all actives have a fitted effect of over 70% in size
Outline: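 Fluorogenic AMC-substrate cleavage by noncovalent NS2B-NS3 protease complex (25 nM, pH 8.0 Tris buffer with Tween 20) followed for 15 minutes at room temperature (~20% conversion). Percent inhibition from ex340/em450 signal change, fitted by 4-parameter Hill equation.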

[16] = target: Lysine-specific demethylase 5B (Homo sapiens) (UniProt Q9UGL1); test: Optimization screen for KDM5B Histone Demethylases FDH coupled qHTS against the LOPAC library (AID 1347166)
Outline: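 KDM5BDeltaAP (200nM final) in 50mM HEPES pH 7.5, 0.01% Tween-20 was preincubated with compound for 10 min at room temperature. A substrate mix of 12.5uM H3K4Me3, 25uM a-ketoglutarate, ascorbate, Fe2+, NAD+ and formaldehyde dehydrogenase was then added. NADH fluorescence (340/450 nm) was read initially and after 30 min.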

[17] = qHTS to identify inhibitors of the type 1 interferon - major histocompatibility complex class I in skeletal muscle: primary screen against the NCATS LOPAC collection (AID 1347405);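 also: human myoblasts with HiBiT tag on endogenous HLA-B stimulated by IFN-beta; lytic HiBiT luminescence reporting HLA-B protein level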
Outline: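 HLA-B HiBiT myoblasts, IFN-b 4 ng/ml, dexamethasone-free medium; compounds 7-pt 1:4.3 titration, top 46 uM final; 24 h at 37 C; Nano-Glo HiBiT lytic reagent, 10 min RT, luminescence.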

[18] = Validation qHTS assay for inhibitors of Activation Induced Cytidine Deaminase (AID): UDG Counterscreen signal (AID 1347427)
Outline: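 Fluorescence at 560 nm excitation, 665 nm emission reports UDG signal after 250 mM NaOH (2x) addition and 30 min. Enzymes (AID 1 uM, UDG 2 U/mL, at 4/3x) preincubated 10 min with compound, then 4 h with 4x 250 nM DJC20/DJC23 substrate at room temperature.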

[19] = target: Single-stranded DNA cytosine deaminase (Homo sapiens) (UniProt Q9GZX7); test: Validation qHTS assay for inhibitors of Activation Induced Cytidine Deaminase (AID): AID signal (AID 1347429)
Single-stranded DNA cytosine deaminase (Homo sapiens), sequence (Q9GZX7 whole entry, looked up): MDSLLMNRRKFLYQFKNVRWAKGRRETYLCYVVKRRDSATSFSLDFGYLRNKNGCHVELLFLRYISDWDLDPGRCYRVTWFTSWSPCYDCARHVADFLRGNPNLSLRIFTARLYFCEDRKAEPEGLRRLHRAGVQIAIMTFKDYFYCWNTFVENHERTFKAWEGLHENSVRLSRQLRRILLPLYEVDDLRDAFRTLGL
Outline: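 AID+UDG coupled FRET deamination; cpds up to 114 uM final; DJC20/DJC23 substrate, 4 hr RT; NaOH stop, 30 min RT; read Ex 540/Em 590.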

[20] = Primary qHTS for inhibitors of La Crosse Virus (LACV) - induced cell death in SH-SY5Y cells (AID 1508616);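 also: top concentration of the series differs between compounds; higher means more rescue of cells from virus-induced death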
Outline: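 Cytopathicity rescue screen: compounds pinned onto SH-SY5Y cells, which are then infected with LACV (MOI 0.01) and held 6 days at 37C. Percent activity is scaled between infected DMSO control and uninfected DMSO control.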

[21] = target: Calcium and integrin-binding protein 1 (Homo sapiens) (UniProt Q99828); test: Validation qHTS for Identification of Calcium Integrin Binding protein 1 (CIB1) Competitor (AID 1508618)
Calcium and integrin-binding protein 1 (Homo sapiens), sequence (Q99828 whole entry, looked up): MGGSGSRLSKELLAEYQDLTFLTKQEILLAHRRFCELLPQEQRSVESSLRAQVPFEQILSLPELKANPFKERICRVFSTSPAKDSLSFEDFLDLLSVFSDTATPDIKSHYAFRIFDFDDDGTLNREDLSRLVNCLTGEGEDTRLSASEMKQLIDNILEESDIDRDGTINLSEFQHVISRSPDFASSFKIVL
Outline: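 CIB1-GST (1 uM final) incubated 15 min at room temperature with compounds (up to 114 uM), then FITC-labelled alphaIIb peptide (100 nM) added. FP read (Ex 480/Em 540) after 15 min, pH 7.4 buffer containing 5 mM CaCl2.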

[22] = Primary qHTS for small molecule stabilizers of the endoplasmic reticulum resident proteome: Secreted ER Calcium Modulated Protein (SERCaMP) assay (AID 1508630)
Outline: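 The SH-SY5Y reporter protocol was run at 3 concentrations up to 38.3 uM (primary) or 11 concentrations (follow-up): 16 h compound, 100 nM thapsigargin for 4 h, then extracellular luciferase luminescence.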

Papain (Carica papaya) = Papain (Carica papaya) (UniProt P00784); test: Primary qHTS assay for inhibitors of the protease papain (AID 1645873);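 also: papain turnover of Z-FR-AMC read as the AMC fluorescence gain over 10 min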
Papain (Carica papaya), sequence (P00784 whole entry, looked up): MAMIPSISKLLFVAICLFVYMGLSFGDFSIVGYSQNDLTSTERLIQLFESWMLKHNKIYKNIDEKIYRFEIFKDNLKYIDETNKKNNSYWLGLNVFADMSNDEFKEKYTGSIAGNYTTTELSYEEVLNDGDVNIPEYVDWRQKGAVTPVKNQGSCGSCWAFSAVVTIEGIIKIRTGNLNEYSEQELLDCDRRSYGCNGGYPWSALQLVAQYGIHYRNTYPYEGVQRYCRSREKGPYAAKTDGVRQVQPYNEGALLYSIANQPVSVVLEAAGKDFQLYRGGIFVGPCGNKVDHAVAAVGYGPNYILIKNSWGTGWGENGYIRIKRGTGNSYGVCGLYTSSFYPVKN

[23] = target: Catechol O-methyltransferase (Homo sapiens) (UniProt P21964); test: Confirmatory Screen for Target Class Profiling of Small Molecule Inhibitors of Methyltransferases (AID 1745852; calls by dose curve); settings: MTase-Glo luminescence, SAH detection, recombinant enzyme; measured here: COMT max response; stronger effect = lower value
Catechol O-methyltransferase (Homo sapiens), sequence (P21964 whole entry, looked up): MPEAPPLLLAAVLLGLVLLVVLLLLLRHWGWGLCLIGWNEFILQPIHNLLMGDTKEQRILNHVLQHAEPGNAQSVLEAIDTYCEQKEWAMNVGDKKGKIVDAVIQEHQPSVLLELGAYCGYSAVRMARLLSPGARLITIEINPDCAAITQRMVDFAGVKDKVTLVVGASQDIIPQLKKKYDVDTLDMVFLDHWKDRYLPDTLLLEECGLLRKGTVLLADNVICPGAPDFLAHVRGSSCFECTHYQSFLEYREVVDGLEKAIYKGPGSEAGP

[24] = target: Guanidinoacetate N-methyltransferase (Homo sapiens) (UniProt Q14353); test: as above; settings: activity change, negative = inhibition: at 57.3 µM (top of the series) unless noted
[25] = target: Nicotinamide N-methyltransferase (Homo sapiens) (UniProt P40261); test: as above; settings: MTase-Glo luminescence, SAH detection, recombinant enzyme; measured here: NNMT max response; stronger effect = lower value
[26] = target: Phenylethanolamine N-methyltransferase (Homo sapiens) (UniProt P11086); test: as above; settings: MTase-Glo luminescence, SAH detection, recombinant enzyme; measured here: PNMT max response; stronger effect = lower value
Phenylethanolamine N-methyltransferase (Homo sapiens), sequence (P11086 whole entry, looked up): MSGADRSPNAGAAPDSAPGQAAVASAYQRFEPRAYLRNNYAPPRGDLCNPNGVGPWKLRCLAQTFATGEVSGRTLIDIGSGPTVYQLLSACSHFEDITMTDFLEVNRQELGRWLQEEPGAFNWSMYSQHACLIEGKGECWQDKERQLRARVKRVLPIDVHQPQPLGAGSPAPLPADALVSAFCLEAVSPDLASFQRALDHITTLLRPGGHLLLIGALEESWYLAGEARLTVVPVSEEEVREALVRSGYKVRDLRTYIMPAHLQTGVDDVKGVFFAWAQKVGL

[27] = target: Metallo-beta-lactamase type 2 (Klebsiella pneumoniae) (UniProt C7C422); test: qHTS to identify inhibitors of the New Delhi Metallo-beta-lactamase (NDM): assay validation screen against the NCATS LOPAC Collection (AID 1794843)
Metallo-beta-lactamase type 2 (Klebsiella pneumoniae), sequence (C7C422 whole entry, looked up): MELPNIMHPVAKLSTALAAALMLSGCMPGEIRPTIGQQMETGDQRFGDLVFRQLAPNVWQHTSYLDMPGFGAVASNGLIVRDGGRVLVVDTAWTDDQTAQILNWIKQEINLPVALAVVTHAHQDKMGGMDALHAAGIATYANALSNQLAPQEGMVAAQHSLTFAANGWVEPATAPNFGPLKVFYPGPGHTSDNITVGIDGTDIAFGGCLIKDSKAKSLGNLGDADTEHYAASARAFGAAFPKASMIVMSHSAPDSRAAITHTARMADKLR
Outline: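 Absorbance at 485 nm from nitrocefin turnover (50 uM solution added), read at plateau, gives the read-out. Compounds in DMSO were incubated first with 2 nM final NDM-1 in pH 7.0 HEPES buffer containing 1 uM ZnSO4 and 0.01% Tween20.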

[28] = target: Glutathione peroxidase 1 (Homo sapiens) (UniProt P07203); test: Primary qHTS Assay for Inhibitors of Recombinant Selenoprotein Glutathione Peroxidase 1 (GPX1) (AID 1845191); also: nearly all actives have a fitted effect of over 65% in size
Glutathione peroxidase 1 (Homo sapiens), sequence (P07203 whole entry, looked up): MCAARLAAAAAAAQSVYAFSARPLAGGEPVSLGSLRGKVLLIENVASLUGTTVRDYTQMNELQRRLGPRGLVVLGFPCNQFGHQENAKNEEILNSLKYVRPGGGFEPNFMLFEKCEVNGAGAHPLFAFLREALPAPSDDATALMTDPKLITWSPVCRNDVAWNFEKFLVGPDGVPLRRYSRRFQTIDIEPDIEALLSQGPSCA
Outline: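 NADPH consumption tracked by fluorescence at 340/450 nm between t=0 and t=15 min, room temperature. Final mix: 10 nM GPX1, 100 nM glutathione reductase, 1 mM GSH, 0.5 mM NADPH, 0.5 mM cumene hydroperoxide, 0.01% BSA; 30 min compound–enzyme preincubation.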

[29] = target: Phospholipid hydroperoxide glutathione peroxidase GPX4 (Homo sapiens) (UniProt P36969); test: Primary qHTS Assay for Inhibitors of Recombinant Selenoprotein Glutathione Peroxidase 4 (GPX4) (AID 1845192); settings: outcome: dose series up to 50 µM unless noted; also: nearly all actives have a fitted effect of over 65% in size
Phospholipid hydroperoxide glutathione peroxidase GPX4 (Homo sapiens), sequence (P36969 whole entry, looked up): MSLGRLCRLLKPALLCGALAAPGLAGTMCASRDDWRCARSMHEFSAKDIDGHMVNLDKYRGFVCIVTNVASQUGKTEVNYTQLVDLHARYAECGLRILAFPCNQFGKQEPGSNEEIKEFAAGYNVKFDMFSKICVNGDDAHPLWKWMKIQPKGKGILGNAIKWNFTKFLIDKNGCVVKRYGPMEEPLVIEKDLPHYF
Outline: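 NADPH consumption followed by fluorescence at 340/450 nm, t=0 and after 15 min at room temperature. Reaction started with cumene hydroperoxide (0.5 mM final) after 30 min compound–GPX4 preincubation; final 200 nM GPX4, 100 nM GR, 1 mM GSH, 0.5 mM NADPH.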

C[C@H](Cc1ccccc1)Nc1ncnc2c1ncn2[C@@H]1O[C@H](CO)[C@@H](O)[C@H]1O
4.48%: activity [25]
-28.1%: activity [23]
-3.97%: activity change, negative = inhibition [24]
inactive: outcome [1] | outcome [2] | Potency [3] | outcome [4] | outcome [5] | Potency [6] | Potency [7] | Potency [8] | outcome [9] | outcome [10] | outcome [11] | Potency [12] | outcome [13] | Potency [14] | Potency [15] | outcome [16] | Potency [17] | outcome [18] | Potency [19] | outcome [20] | outcome [21] | Potency [22] | Potency (Papain (Carica papaya)) | Potency [27] | Potency [28] | Potency [29]
-12.3%: activity [26]
